Consider 2 molecules from the supplement of paper PMC11628255, “Interference of metal ions on the bioluminescent signal of firefly, Renilla, and NanoLuc luciferases in high-throughput screening assays” (Frontiers in Chemistry, 2024).

In the test the test system is NanoLuc luciferase (NLuc). Description: residual bioluminescent signal relative to negative control without GSH; higher = less interference (more residual luciferase signal). Particulars: screening conditions buffer. The protocol:
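Selected metal salts at 3-4 concentrations tested on purified FLuc, NLuc or RLuc in screening buffer with 0, 0.2 or 2 mM glutathione added; 10 min enzyme pre-incubation at RT, luminescence 10 min after substrate. Signal normalised to negative control without GSH (% N_VALUE); triplicate wells.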

[1] abbreviates: metal salt concentration 1 mM, glutathione 0 mM.
Setting [2] is: metal salt concentration 1 mM, glutathione 0.2 mM.
The mark [3] stands for this setting: metal salt concentration 1 mM, glutathione 2 mM.

SMILES strings stand for the structures. ± gives the standard deviation of the averaged measurements.

Take `[Cl][Fe]([Cl])[Cl]` [iron(III) chloride]: the residual bioluminescent signal was 95.59 ± 0.8% (metal salt concentration 0.01 mM, glutathione 0 mM); 101 ± 6.7% (metal salt concentration 0.01 mM, glutathione 0.2 mM); 82.7 ± 2.5% (metal salt concentration 0.01 mM, glutathione 2 mM); 60.2 ± 3.4% (metal salt concentration 0.816 mM, glutathione 0 mM); 69.1 ± 0.65% (metal salt concentration 0.816 mM, glutathione 0.2 mM); 28.9 ± 1.5% (metal salt concentration 0.816 mM, glutathione 2 mM). The residual bioluminescent signal by setting is: under setting [1], 54.3 ± 4.4%; under setting [2], 55.5 ± 7.2%; under setting [3], 44.4 ± 35%; (metal salt concentration 2.5 mM, glutathione 0 mM) 4.41 ± 1.8%; (metal salt concentration 2.5 mM, glutathione 0.2 mM) 7.61 ± 0.73%; (metal salt concentration 2.5 mM, glutathione 2 mM) 1.69 ± 0.99%.

As for `[Cl][Fe][Cl]` [iron(II) chloride], the residual bioluminescent signal reads like this: (metal salt concentration 0.05 mM, glutathione 0 mM) 94.3 ± 1.3%; (metal salt concentration 0.05 mM, glutathione 0.2 mM) 100 ± 3.5%; (metal salt concentration 0.05 mM, glutathione 2 mM) 82.2 ± 1.7%; (metal salt concentration 0.88 mM, glutathione 0 mM) 47.8 ± 5.5%; (metal salt concentration 0.88 mM, glutathione 0.2 mM) 49.4 ± 1.8%; (metal salt concentration 0.88 mM, glutathione 2 mM) 34.8 ± 2.7%. For the same molecule, the residual bioluminescent signal under setting [1] amounted to 38.2 ± 3.3%; the residual bioluminescent signal under setting [2] amounted to 47.6 ± 1.5%; the residual bioluminescent signal under setting [3] worked out at 30.5 ± 2.4%; the residual bioluminescent signal (metal salt concentration 5 mM, glutathione 0 mM) came out at 1.69 ± 0.79%; the residual bioluminescent signal (metal salt concentration 5 mM, glutathione 0.2 mM) was determined as 2.48 ± 0.68%; the residual bioluminescent signal (metal salt concentration 5 mM, glutathione 2 mM) is 7.22 ± 0.76%.
